Hit rate of the full screen: of about 22,000 compounds, about 460 (2.1%) were called active. Another 2% or so got no clear call; they are omitted.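 Rule for the calls: active = mean inhibition across valid replicates above about 65% (limit read from the data); inconclusive = mean under the limit, yet half or more replicates past it; inactive = the rest.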 Only a selection was taken, and actives are over-represented in it overall.
Assay: Hedgehog pathway signaling inhibitors, primary screen, luminescence, Shh-LIGHT2 cells, Gli-luciferase (AID 2313);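 note: pathway switched on by Shh-conditioned medium diluted 1 in 25 in low serum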
Details: Shh-LIGHT2 Gli-luciferase reporter, 30 h; stronger effect = higher value

Structure (SMILES)	inhibition
COc1cc(/C=C2\Oc3cc(O)cc(O)c3C2=O)ccc1O	3.42% (inactive)
Cc1ccc(S(=O)(=O)Nc2cccc3c2O[C@H](CN(C)S(=O)(=O)c2cn(C)cn2)[C@H](C)CN([C@H](C)CO)C3=O)cc1	21.4% (inactive)
O=C(NCCN1CCCCC1)Nc1cccc(Cl)c1	20.6% (inactive)
O=C(OC1=CC(=O)c2cccc3cccc1c23)c1ccccc1	-20.2% (inactive)
C[C@H]1CN([C@@H](C)CO)C(=O)Cc2cc(NC(=O)C3CC3)ccc2O[C@H]1CN(C)S(=O)(=O)c1ccc(Cl)cc1	30.4% (inactive)
CCOC(=O)c1nnn2c1nc(N1CCN(c3ccccc3)CC1)c1ccccc12	37.6% (inactive)
COc1ccc(CN(C)C[C@H]2Oc3c(NC(=O)C4CC4)cccc3C(=O)N([C@@H](C)CO)C[C@H]2C)cc1	-3.41% (inactive)
COc1ccc(S(=O)(=O)N(C)C[C@H]2Oc3ccc(NC(=O)C4CC4)cc3CC(=O)N([C@@H](C)CO)C[C@@H]2C)cc1	-32.4% (inactive)
Cc1ccc2nc(Nc3ccccc3)cc(C)c2c1	72.3% (active)
O=C(c1ccccc1)c1cnn(-c2ccc(Cl)cc2)n1	79.3% (active)
O=C(Cn1c(=O)n(-c2ccccc2)c(=O)c2cc(-c3ccccc3)sc21)c1cccs1	-31.1% (inactive)
C[C@H]1CN([C@@H](C)CO)C(=O)Cc2cc(NS(=O)(=O)c3cccs3)ccc2O[C@H]1CN(C)Cc1ccncc1	-17.7% (inactive)
CC[N+]1=C(C)C(C)(C)c2cc(-c3ccccc3)ccc21	32.5% (inactive)
COC(=O)c1sc(SC)c(-c2ccn(S(=O)(=O)c3ccc(Cl)cc3)n2)c1C	14.7% (inactive)
C[C@@H]1CN([C@@H](C)CO)C(=O)c2cccc(NC(=O)Nc3ccc(F)cc3)c2O[C@H]1CN(C)Cc1ccc(-c2ccccc2)cc1	2.55% (inactive)
O=C1C=C(SCC(=O)c2ccccc2)SC(c2ccc(Cl)cc2)C1 (configuration not stated)	82.7% (active)
O=C(Nc1ccccc1)Nc1cc(C2CC2)nn1-c1ccccc1	-37.7% (inactive)
O=C(O)CCC(=O)N(Cc1ccccc1)Cc1cn(-c2ccccc2)nc1-c1cccnc1	-8.01% (inactive)
C[C@@H]1CN([C@H](C)CO)C(=O)c2cccc(NS(=O)(=O)c3ccc(Cl)cc3)c2O[C@@H]1CN(C)Cc1ccc(Oc2ccccc2)cc1	23.8% (inactive)
CCOC(=O)c1nnn2c3ccccc3c(=O)n(C)c12	-16.2% (inactive)
Cc1noc(C)c1NC(=O)Nc1ccc2c(c1)C(=O)N([C@H](C)CO)C[C@@H](C)[C@@H](CN(C)C(=O)NC(C)C)O2	-44% (inactive)

Structure (SMILES)	inhibition
Cc1ccc(S(=O)(=O)Nc2cccc3c2O[C@@H](CN(C)S(=O)(=O)c2ccc(C)cc2)[C@H](C)CN([C@@H](C)CO)C3=O)cc1	-18.7% (inactive)
C[C@@H]1CN([C@H](C)CO)C(=O)Cc2cc(NC(=O)C3CCCCC3)ccc2O[C@@H]1CN(C)S(C)(=O)=O	-14.6% (inactive)
CCCN(C)C[C@H]1OCCCC[C@@H](C)Oc2ccc(N(C)C)cc2C(=O)N([C@H](C)CO)C[C@@H]1C	-12.9% (inactive)
C[C@H]1CN([C@@H](C)CO)C(=O)Cc2cc(NS(C)(=O)=O)ccc2O[C@@H]1CN(C)CC1CC1	70.7% (active)
C[C@H]1CN([C@@H](C)CO)C(=O)Cc2cc(NC(=O)CCC(F)(F)F)ccc2O[C@H]1CN(C)C(=O)NC1CCCCC1	-30.3% (inactive)
O=C(CCCCn1cnc2ccccc21)c1ccccc1	-10.1% (inactive)
COc1ccc(S(=O)(=O)Nc2cccc3c2O[C@@H](CN(C)S(=O)(=O)c2c(C)noc2C)[C@@H](C)CN([C@H](C)CO)C3=O)cc1	24.8% (inactive)
COc1ccc(NC(=O)Nc2ccc3c(c2)CC(=O)N([C@@H](C)CO)C[C@@H](C)[C@@H](CN(C)Cc2ccc(C(F)(F)F)cc2)O3)cc1	13.9% (inactive)
COc1ccc(NC(=O)N(C)C[C@@H]2Oc3c(NC(=O)Nc4cccc5ccccc45)cccc3C(=O)N([C@@H](C)CO)C[C@H]2C)cc1	3.07% (inactive)
COc1ccc(CN(C)C[C@H]2Oc3ccc(NS(=O)(=O)c4ccc(C)cc4)cc3C(=O)N([C@@H](C)CO)C[C@H]2C)cc1	29.4% (inactive)
C[C@@H]1CN([C@H](C)CO)C(=O)Cc2cc(NS(C)(=O)=O)ccc2O[C@H]1CN(C)S(=O)(=O)c1ccccc1	-3.98% (inactive)
C[C@@H]1CCCCO[C@H](CN(C)C(=O)NC2CCCCC2)[C@@H](C)CN([C@H](C)CO)C(=O)c2cc(NC(=O)CCC(F)(F)F)ccc2O1	20.6% (inactive)
COc1ccc(NC(=O)Nc2cccc3c2O[C@@H](CN(C)S(=O)(=O)c2ccc(C)cc2)[C@H](C)CN([C@@H](C)CO)C3=O)cc1	26% (inactive)
CC(C)(C)c1ccc(Cn2c(=N)n(CC(=O)O)c3ccccc32)cc1	-5.52% (inactive)
O=C1C(c2ccccc2)CCCC1c1ccccc1 (configuration not stated)	22.1% (inactive)
C[C@@H]1CN([C@@H](C)CO)C(=O)c2cccc(NC(=O)c3cnccn3)c2O[C@H]1CN(C)S(=O)(=O)c1cccs1	36.2% (inactive)
Oc1c(Cl)cc(Cl)c(Cl)c1Cc1c(O)c(Cl)cc(Cl)c1Cl	102% (active)
C[C@H]1CN([C@@H](C)CO)C(=O)c2cc(NC(=O)Cc3cn(C)c4ccccc34)ccc2O[C@@H]1CN(C)Cc1ccc(Cl)c(Cl)c1	15.9% (inactive)
COc1ccc(NC(=O)N(C)C[C@@H]2Oc3c(NC(=O)c4ccc(-c5nccs5)cc4)cccc3C(=O)N([C@H](C)CO)C[C@@H]2C)cc1	20.7% (inactive)
C[C@@H]1CN([C@H](C)CO)C(=O)c2cccc(NC(=O)NC3CCCCC3)c2O[C@@H]1CN(C)CC1CCCCC1	23.2% (inactive)
COC(NC(=O)c1ccccc1)(C(F)(F)F)C(F)(F)F	-45.7% (inactive)

From PubChem BioAssay AID2313 (Broad Institute, 2010)
